Data taken from the supplement of paper PMC4840960.

System: E18 rat cortical neuron-glia co-culture
Assay: myelination (MBP fiber length per Olig2+ nucleus), % of 1 µM DAPT response (DMSO = 0) (% of DAPT); higher = more myelination, active = 50 or more
Settings: 5 µM; treatment time: 8 days (DIV5-DIV13)
Outline: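 The myelination value was the continuous straight MBP fiber length per Olig2+ nucleus, scaled between 0.1 % DMSO (0) and a 1 µM positive control (100). It was measured in primary E18 rat cortical co-cultures treated with library compounds at 1 or 5 µM in myelination medium from DIV5 through DIV13. Cells were fixed in 4 % paraformaldehyde and stained for MBP, Olig2 and DAPI, and four 10X fields per well were imaged in duplicate wells.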

myelination, inactive:
CCOC(=O)c1ccc(OC(=O)CCCCCNC(=N)N)cc1 [Gabexate] -14.2, CN(C)CCc1c[nH]c2ccc(Cn3cncn3)cc12 [Rizatriptan] -20.4, CCC1=C[C@@H]2CN(C1)Cc1c([nH]c3ccccc13)[C@@](C(=O)OC)(c1cc3c(cc1OC)N(C)[C@H]1[C@@](O)(C(=O)OC)[C@H](OC(C)=O)[C@]4(CC)C=CCN5CC[C@]31[C@@H]54)C2 [Vinorelbine] -26.1, CN(C)CCN(Cc1ccccc1)c1ccccn1 [Tripelennamine] -33.5, O=C(c1ccc(OCCN2CCCCC2)cc1)c1c(-c2ccc(O)cc2)sc2cc(O)ccc12 [Raloxifene] 13.4, Nc1nc2c(ncn2COCCO)c(=O)[nH]1 [Acyclovir] 29.3, COc1cc(C)c(Cc2cnc(N)nc2N)cc1OC [Ormetoprim] -40, Nc1nc(=O)[nH]cc1F [Flucytosine] -9.52, COc1ccc(CCN(C)CCCC(C#N)(c2ccc(OC)c(OC)c2)C(C)C)cc1OC (stereo not given) [Verapamil] -53.6, CC(C)n1c(/C=C/C(O)CC(O)CC(=O)O)c(-c2ccc(F)cc2)c2ccccc21 (stereo not given) [Fluvastatin] -13.7, Cc1cnc(C(=O)NCCc2ccc(S(=O)(=O)NC(=O)NC3CCCCC3)cc2)cn1 [Glipizide] -12.8, CC(C)OC(=O)C(C)(C)Oc1ccc(C(=O)c2ccc(Cl)cc2)cc1 [Fenofibrate] 21.8, CCn1cc(C(=O)O)c(=O)c2ccc(C)nc21 [Nalidixic Acid] -7.26, CCN(CC)CC(=O)Nc1c(C)cccc1C [Lidocaine] -24.5, CC(C)C(=O)Nc1ccc([N+](=O)[O-])c(C(F)(F)F)c1 [Flutamide] 5.48
